# CHX counter = counter-screen hit for Shiga toxin inhibitors, cycloheximide; cell reporter, cycloheximide protein synthesis inhibition counterscreen; max response, %; hit rate 12% among 300,000; AID 2314; in the data active means max response mostly above about 13%, no sharp cut-off; inactive means mostly below about 14%; further: read at 38.3 µM for the half of the compounds with a filed dose
# Pf growth 48h = inhibits P. falciparum growth in the first generation, 48 h; P. falciparum luciferase growth in erythrocytes, 48 h; Potency, µM (titrated, usually from 28.7 µM), hits mostly inhibitors; hit rate 5.9% among 310,000; AID 504832
#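 Here the parasites carry a stable luciferase gene and grow inside erythrocytes in Albumax-based RPMI medium with compound for one erythrocytic cycle. Activity is scored as loss of luminescent signal.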
# Shiga toxin inh = blocks Shiga toxin action in Vero cells; Vero cells, Shiga toxin protein synthesis inhibition reporter; inhibition, % at 38.7 µM; AID 2315; hit rate 9.2% among 290,000; in the data active means inhibition mostly above about 28%, no sharp cut-off; inactive means mostly below about 43%
# Pf growth 96h = P. falciparum growth inhibition at 96 hour, primary screen for plastid delayed-death inhibitors | P. falciparum luciferase reporter growth, 96 h | AID 504834 | Potency, µM (highest dose often 28.7 µM), actives largely listed as inhibitors | hit rate 6.9% among 320,000
#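 P. falciparum expressing integrated firefly luciferase grown in erythrocytes (2% hematocrit, 0.05% parasitemia final) with compounds for 96 hours at 37 C, 5% CO2. Growth inhibition read as loss of luminescence after adding luciferase detection reagent.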
# A number is an active result; i = inactive; ? = inconclusive; nt = not tested or not shown; [ ] = another dose, or the depositor's remark. This is a sample that favours compounds with a hit; in the whole collection about 21% have one here. Unless noted, the call rests on the fitted dose curve; in most records, active means well fitted inhibition curve with a large enough effect; inconclusive means small, poorly fitted or top-dose-only effect, or another doubt; inactive means no such curve, though single readings can be large or run the other way.
SMILES,CHX counter,Pf growth 48h,Shiga toxin inh,Pf growth 96h
Oc1ccc(/C=N/Nc2nc(-c3cccnc3)nc3ccccc23)c(O)c1,53,9.3µM,41,?
CCNC(=O)COc1ncnc2scc(-c3ccc(F)cc3)c12,i,i,i,i
COc1ccc(C(=O)O/N=C(\N)Cc2ccc([N+](=O)[O-])cc2)c(OC)c1,i,?,i,?
COc1cc(OC)c(C2=NOC(C(=O)N3CCCc4ccccc43)C2)cc1Cl (stereo unspecified),i,nt,i,8.3µM
CC(C)CC(c1nnnn1CCc1ccccc1)N1CCN(C(=O)c2ccco2)CC1 (stereo unspecified),i,?,i,?
Cc1cc(C)nc(SC/C=C/c2ccccc2)n1,23,i,nt,i
O=C(Nc1nc2cc3c(cc2s1)OCO3)C1CCCCC1,89,i,108,i
COc1cc(C(=O)NCCCN2CCCC2=O)ccc1OCc1ccc(Cl)cc1Cl,nt,10.4µM,nt,?
CCOC(=O)C1C(=O)C=C(c2ccc(NS(C)(=O)=O)cc2)CC1c1ccco1 (stereo unspecified),i,?,i,?
CCCCCCc1c(C)nc(-n2[nH]c(C)c(CCO)c2=O)[nH]c1=O,i,?,i,9.3µM
CCC(C)Sc1ccc([C@H]2N[C@@](Cc3ccccc3)(C(=O)OC)[C@H]3C(=O)N(CC)C(=O)[C@@H]23)cc1 (stereo partly specified),nt,3.3µM,nt,1.7µM
CCN1CCN(C2=C(NS(=O)(=O)c3ccc(Br)cc3)C(=O)c3ccccc3C2=O)CC1,i,2.6µM,i,?
COCCCn1nnnc1SCC(=O)Nc1nc(C)c(C)s1,18,i,i,i
C/C=C(\C)CN1CCC(n2nccc2NC(=O)c2ccc(OC)cc2)CC1,i,i,i,?
CCN1C(=O)C2(Nc3ccccc3-c3nc4ccccc4n32)c2cc(OC)ccc21 (stereo unspecified),i,9.3µM,i,i
Nc1nc2c(s1)CCc1c-2cnn1-c1ccccc1,46,i,151,i
CCN(Cc1ccccc1)Cc1ccc(OCc2ccccc2)cc1,15.0,i,i,i
NS(=O)(=O)c1ccc(CCNC(=O)CSc2nc3ccsc3c(=O)n2CC(=O)O)cc1,i,i,i,1.2µM
C=CCc1cccc(CNn2cnnc2)c1O,i,i,i,?
COc1ccc([C@]23Cc4cc(OC)c(OC)cc4C(O2)c2c(cc(-c4ccccc4)oc2=O)O3)cc1,i,?,i,?
CC(=O)c1ccc(NC(=O)C(C)NCc2ccccc2Cl)cc1 (stereo unspecified),24,i,i,?
O=C(COc1ccc(Cl)cc1)Nc1ccc(C(=O)O)cc1NC(=O)COc1ccc(Cl)cc1,i,i,i,i
COc1ccc(C2=NN(C(=O)COc3ncnc4ccccc34)C(c3ccco3)C2)cc1 (stereo unspecified),i,i,i,?
COc1ccc(C2C(C(=O)c3ccco3)=C(O)C(=O)N2c2nnc(C)s2)cc1 (stereo unspecified),55,i,76,?
Oc1ccc(Br)cc1CNc1cccc2cccnc12,i,?,nt,9.3µM
SMILES,CHX counter,Pf growth 48h,Shiga toxin inh,Pf growth 96h
O=C(CSc1ncnc2c1cnn2-c1cccc(Cl)c1)NCC1CCCO1 (stereo unspecified),i,i,i,i
CN(c1ccccc1)S(=O)(=O)c1cccc(NC(=O)CC(C)(C)C)c1,i,i,i,12µM
C[C@@H]1CCC(=O)N(CC[C@H](Oc2ccccc2)c2ccccc2)CC1,i,?,i,?
O=C(CN1C(=O)NC2(CCCCCC2)C1=O)Nc1ccc(Br)cc1Br,nt,i,nt,i
Cc1ccccc1-c1cc(C(=O)O)n(CC2CC(c3cccnc3)=NO2)n1 (stereo unspecified),nt,i,nt,i
Cc1cc(C)nc(SCc2nnc(SCC(=O)N3CCCc4ccccc43)o2)n1,i,i,i,1.5µM
N#C/C(=C/c1ccc2c(c1)OCO2)C(=O)Nc1ccc(O)cc1,49,i,i,?
COc1cc2nc(Nc3ccc(F)cc3)nc(N)c2cc1OC,17,0.52µM,i,i
CCC(C)Oc1cc(-c2ccnc(Nc3cccc(Cl)c3)n2)ccn1 (stereo unspecified),i,?,i,?
CC(=O)Nc1ccc(S(=O)(=O)Nc2nnc(Cc3ccc(Cl)cc3)s2)cc1,i,i,i,i
Cc1ccc(S(=O)(=O)N2C(=O)/C(=C3\SC(=S)NC3=O)c3ccccc32)cc1,i,i,i,i
COC(=O)c1ccc2[nH]c(C)cc(=O)c2c1,i,i,i,i
O=C(NCCc1c[nH]c2ccccc12)C(=O)NCC(c1ccco1)N1CCN(c2ccccc2F)CC1 (stereo unspecified),i,i,i,?
CC1(C)CC(=O)C2=C(C1)N1C(=C(C#N)C2c2ccccc2Cl)N=C(N)c2ccccc21 (stereo unspecified),i,13.1µM,i,i
COc1ccc(CCNC(=O)C2CCCN(S(C)(=O)=O)C2)cc1 (stereo unspecified),i,i,i,?
COc1ccc(C2C(C#N)=C(N)SC(N)=C2C#N)cc1OC,i,i,i,i
O=C(Nc1nnc(Cc2ccccc2)s1)c1cccs1,24.9,i,i,i
CCC(=O)N1CCN(c2ccc(NC(=O)c3ccc([N+](=O)[O-])o3)cc2Cl)CC1,i,?,i,i
CNC(=S)N(CCc1c(C)[nH]c2ccc(OC)cc12)Cc1ccco1,i,?,i,?
O=C1COCC(=O)N1CCc1c[nH]c2ccccc12,i,?,i,i
CC1CCN(C(=O)CCS(=O)(=O)c2cc3c(cc2Cl)NC(=O)CO3)CC1,i,i,i,i
CS(=O)(=O)N1CCc2cc(-c3csc(NCC4CCCO4)n3)ccc21 (stereo unspecified),i,9.3µM,i,?
Cc1c(Cl)cccc1NC(=O)CN1CCN(CCN=CC2=C(O)CC(c3ccccc3)CC2=O)CC1 (stereo unspecified),i,i,i,?
CC(=O)Nc1ccc(NC(=O)COC(=O)c2cc(S(=O)(=O)N(C)C)ccc2N2CCCC2)cc1,nt,i,nt,i
Clc1cc(Cl)c2nc(N3CCCCC3)sc2c1,34,i,72,i
SMILES,CHX counter,Pf growth 48h,Shiga toxin inh,Pf growth 96h
CCN(CC)CCCn1c2c(c(SCC(=O)Nc3ccccc3Cl)nc1=O)CCC2,nt,?,nt,i
Cc1ccc(/C=N/NC(=O)c2ccc(Cn3cc([N+](=O)[O-])cn3)o2)cc1,i,i,20.5,i
O=[N+]([O-])c1ccccc1COc1ccc(Cl)c2cccnc12,23,i,62,i
O=C(Nc1ccccc1C(=O)NCc1ccccc1)c1ccco1,i,i,i,13µM
O=C(N/N=C/c1ccccc1O)C1CC(=O)N(c2ccc(Cl)cc2)C1 (stereo unspecified),i,12µM,i,i
COc1ccc(NC(=O)N2CCN(c3ccc([N+](=O)[O-])cc3)CC2)cc1OC,i,i[5.75 µM],i,?
O=Cc1c(OCc2ccccc2)ccc2ccccc12,47,i,78,i
C/C(=N\NC(=O)c1ccc2c(c1)OCO2)c1ccc(O)cc1,33,i,41,i
O=C(NCc1ccco1)c1ccccc1NC(=O)C1CC(=O)N(c2ccc(Cl)cc2)C1 (stereo unspecified),i,i,i,7.4µM
COc1ccc(C(=O)NCc2nnc(SCC(=O)Nc3ccccc3OC)n2C)cc1,i,i,i,?
Cc1ccc(C)c(N(C)S(=O)(=O)c2ccc3[nH]cc(C(=O)NCCN4CCOCC4)c(=O)c3c2)c1,i,?,i,nt
O=C(CSc1nc2nn(-c3ccccc3)c(=O)c-2c2n1CCCCC2)NCCc1ccccc1,i,?,i,?
CCCNC(=S)NNC(=O)c1cc(-c2cccnc2)nc2ccccc12,i,i,i,?
